Compounds with a hit are over-represented: about 13% of the library has one in this group of screens.
Shiga inhibitor = A qHTS for Small Molecule Inhibitors of Shiga Toxin; Vero cells, Shiga toxin protein synthesis inhibition reporter; actives 9.2% (n = 290,000); inhibition, % at 38.7 µM; AID 2315, 2010; in the data active means inhibition mostly above about 28%, no sharp cut-off; inactive means mostly below about 43%; further: 0% is about no effect
Lassa entry inh = qHTS for Inhibitors of binding or entry into cells for Lassa Virus | Potency, µM (titrated, usually from 37.9 µM), for inactives: top-dose activity change, negative = inhibition, actives largely listed as inhibitors | Lassa virus pseudotype entry inhibition, cell reporter | actives 1.2% (n = 300,000); calls by dose curve; tested in HEK293 cells; further: potency means the concentration at half of the fitted maximal effect; on the % scale 0 is the no-effect control and ±100 the full control effect; nearly all actives have a fitted effect of over 50% in size
FMDV inh = High Throughput Screening for Foot and Mouth Disease Virus Antivirals; AID 1159524, 2015; actives 1.2% (n = 410,000); FMDV antiviral cell-based qHTS; Potency, µM (highest dose often 57.9 µM), inactives show at the highest dose activity change, negative = inhibition, usual class: inhibitors; calls by dose curve; tested in HEK293T cells; further: read-out not given here; potency means the concentration at half of the fitted maximal effect; on the % scale 0 is the no-effect control and ±100 the full control effect; nearly all actives have a fitted effect of over 45% in size
Marburg entry inh = qHTS for inhibitors of binding or entry into cells for Marburg Virus; Marburg virus pseudotyped entry inhibition, cell reporter; Potency, µM (highest dose often 37.8 µM), for inactives: at the highest dose activity change, negative = inhibition, actives largely listed as inhibitors; actives 1.8% (n = 300,000); AID 540276, 2011; calls by dose curve; tested in HEK293 cells; further: potency means the concentration at half of the fitted maximal effect; on the % scale 0 is the no-effect control and ±100 the full control effect
Cycloheximide cs = Cycloheximide Counterscreen for Small Molecule Inhibitors of Shiga Toxin; cell reporter, cycloheximide protein synthesis inhibition counterscreen; max response, %; actives 12% (n = 300,000); AID 2314, 2010; in the data active means max response mostly above about 13%, no sharp cut-off; inactive means mostly below about 14%; further: read at 38.3 µM for the half of the compounds with a filed dose; 0% is about no effect
HCV inh = qHTS Assay for Inhibitors of Hepatitis C Virus (HCV); AID 651820, 2012; Potency, µM (titrated, usually from 41.8 µM), without a hit: top-dose activity change, negative = inhibition, usual class: inhibitors; actives 3.4% (n = 340,000); Huh7.5.1 HCVcc-Cre infection, luciferase reporter, 44 h; active means well fitted inhibition curve with a large enough effect; inconclusive means small, poorly fitted or top-dose-only effect, or another doubt; inactive means no such curve, though single readings can be large or run the other way; further: potency means the concentration at half of the fitted maximal effect; on the % scale 0 is the no-effect control and ±100 the full control effect
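Reporter virus HCVcc-Cre (~0.5 moi) infects cells exposed to compound; seeding density 1,000 cells/well with 4 h settling beforehand. Luminescence, 15 sec read, taken 44 h post-infection following a 15 min RT substrate incubation.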
Starred values were filed as active, the others as inactive; [ ] = remark or other dose.

Cn1c(=O)c2c(ncn2CCOc2ccc(Br)cc2)n(C)c1=O was read as Shiga inhibitor -10, Lassa entry inh 0%[46.1 µM], FMDV inh inconclusive, Marburg entry inh -24%[46.1 µM], Cycloheximide cs -3 and HCV inh 10µM*.
`CC(C)c1ccc(N2C(=O)CC(Sc3nc4ccccc4o3)C2=O)cc1` (centres undefined) gave Shiga inhibitor 10, Lassa entry inh 13%, FMDV inh 25%, Marburg entry inh inconclusive, Cycloheximide cs 15* and HCV inh -16%.
`N#Cc1nc(-c2ccccc2F)oc1NC1CCCCC1` gave Shiga inhibitor 72, FMDV inh 13%, Cycloheximide cs 15 and HCV inh inconclusive.
Cc1cc(C(=O)Nc2cnc3ccccc3c2)ccc1[N+](=O)[O-] was read as Shiga inhibitor 131*, Lassa entry inh inconclusive, FMDV inh 59%, Marburg entry inh inconclusive, Cycloheximide cs 53* and HCV inh inconclusive.
For O=c1c2c([nH]c3ccccc13)CCCCC2 the results were Shiga inhibitor -6, Lassa entry inh 7%[46.1 µM], FMDV inh -12%, Marburg entry inh 17%[46.1 µM], Cycloheximide cs -5 and HCV inh -20%.
Screening Cc1ccc(S(=O)(=O)N(C)c2ccc(C(=O)N3CCc4ccccc4C3)cc2)cc1 returned Shiga inhibitor 20, Lassa entry inh 11µM*, FMDV inh -12%, Marburg entry inh inconclusive, Cycloheximide cs -3 and HCV inh inconclusive.
`Cn1ncc([N+](=O)[O-])c1C(=O)Nc1ccccc1C(=O)O` gave Lassa entry inh 28%[46.1 µM], FMDV inh -19%, Marburg entry inh -14%[46.1 µM], Cycloheximide cs -3 and HCV inh 14%.
Screening COc1cccc(C(=O)NCCS(=O)(=O)N(C)Cc2ccccc2)c1 returned Lassa entry inh -6%, FMDV inh -3%, Marburg entry inh 14% and HCV inh 15%.
Screening CCCCNC(=O)C1CC(=O)N(CCC(C)C)C1 (centres undefined) returned Shiga inhibitor -7, Lassa entry inh -8%, FMDV inh -16%, Marburg entry inh 6%, Cycloheximide cs -1 and HCV inh 6%.
`CC(C)CCCC(C)C1CCC2C3CC(=O)[C@H]4CC(O)CC[C@]4(C)C3CC[C@@]12C` (some centres undefined) gave FMDV inh 1%.
`COc1ccc(CC(=O)Nc2cccc(-c3nnc(-c4ccco4)o3)c2)cc1` gave Shiga inhibitor 13, Lassa entry inh inconclusive, FMDV inh inconclusive, Marburg entry inh inconclusive, Cycloheximide cs 6 and HCV inh inconclusive.
Screening CSc1nsc(SCC(=O)Nc2ccc(Br)cn2)n1 returned Shiga inhibitor 78*, Lassa entry inh 18%, FMDV inh 6%, Marburg entry inh inconclusive, Cycloheximide cs 28* and HCV inh -10%.
N#Cc1c(-c2ccc(Cl)cc2)c(-c2ccc(Cl)cc2)nn(CCOC(=O)CCC(=O)O)c1=O was read as Lassa entry inh inconclusive, FMDV inh -17%, Marburg entry inh -15% and HCV inh -9%.
For O=C(O)c1ccc2c(c1)C(=O)N(NC(=O)c1ccccc1)C2=O the results were Shiga inhibitor 61*, Lassa entry inh 0%, Marburg entry inh 2%, Cycloheximide cs 31* and HCV inh 19%.
For Cc1ccc(C)c(NC(=O)CN(C)C(=O)c2ccccn2)c1 the results were FMDV inh 1%.
`Cc1cc(C)c(C#N)c(SCc2nc3ccccc3c(=O)[nH]2)n1` gave Shiga inhibitor 27, Lassa entry inh 3.2µM*, FMDV inh 21%, Marburg entry inh 1.1µM*, Cycloheximide cs 17 and HCV inh -4%.
`Cc1nc(N2CCCCC2)c2c(C)c(C(=O)Nc3cccc(C(F)(F)F)c3)sc2n1` gave Shiga inhibitor 17, FMDV inh inconclusive, Cycloheximide cs 7 and HCV inh 25µM*.
CCOC(=O)C1=C(c2ccccc2)NC(=S)NC1c1ccc(Cl)c([N+](=O)[O-])c1 (centres undefined) was read as Shiga inhibitor 38, Lassa entry inh -18%, Marburg entry inh -32%, Cycloheximide cs -7 and HCV inh inconclusive.
`CCC(CN(C)C)Oc1cc(NCc2ccccc2)c2ncn(C(C)C)c2c1` (centres undefined) gave FMDV inh -15% and HCV inh inconclusive.
Cc1ccc(OCc2nnc(SCC(=O)c3cccc([N+](=O)[O-])c3)n2C)cc1 was read as Shiga inhibitor -7, Lassa entry inh 9%, FMDV inh 0%, Marburg entry inh -2%, Cycloheximide cs 5 and HCV inh 8.9µM*.
CCCCN(CC)CCCNC(=O)c1cn(CC)c2ccc(S(=O)(=O)N3CCc4ccccc4C3)cc2c1=O was read as Shiga inhibitor -13, Lassa entry inh inconclusive, FMDV inh 0%, Marburg entry inh inconclusive, Cycloheximide cs -2 and HCV inh inconclusive.
CCOC(=O)C1(Cc2ccccc2C)CCCN(C(=O)CCc2cccnc2)C1 (centres undefined) was read as Shiga inhibitor 33*, Lassa entry inh 10%, FMDV inh 44%, Marburg entry inh -11%, Cycloheximide cs 32* and HCV inh inconclusive.
Screening COc1ccc(N(CC(=O)NCc2cccc(OC)c2)S(=O)(=O)c2c(C)noc2C)cc1 returned Shiga inhibitor -9, Lassa entry inh 0%, FMDV inh 0%, Marburg entry inh inconclusive, Cycloheximide cs -2 and HCV inh 23%.
Cn1ncc2nc(SCC(=O)Nc3ccc(Br)cc3F)n(Cc3ccccc3)c(=O)c21 was read as Lassa entry inh 2%[46.1 µM], FMDV inh -16% and Marburg entry inh 14%[46.1 µM].
For O=C(c1ccc2c(c1)OCO2)N(Cc1cccs1)C1(C(=O)NC2CCCCC2)CCCCC1 the results were Shiga inhibitor -2, Lassa entry inh inconclusive, FMDV inh inconclusive, Marburg entry inh 8.9µM*, Cycloheximide cs 1 and HCV inh inconclusive.
Screening CC(C)NC(=O)c1ccc(CONC(=O)OCc2ccccc2)cc1 returned FMDV inh 0%.
Screening C=Cn1cc(CNC[C@H]2O[C@@H](n3cnc4c(=O)[nH]c(N)nc43)[C@H](O)[C@@H]2O)c(C)n1 returned FMDV inh -19%.
Screening CC1CC(=O)N(c2ccc(NCCc3ccc(O)cc3)c([N+](=O)[O-])c2)C1=O (centres undefined) returned Shiga inhibitor 41*, Lassa entry inh inconclusive, FMDV inh inconclusive, Marburg entry inh -22%[46.1 µM], Cycloheximide cs 22* and HCV inh inconclusive.
`CCOC(=O)c1ccccc1OCc1cc(/C=N/n2cnnc2)ccc1OC` gave Shiga inhibitor 5, Lassa entry inh -20%, FMDV inh inconclusive, Marburg entry inh 0.1µM*, Cycloheximide cs -5 and HCV inh -10%.
For Cn1c(=O)c2cn3c(c2n(C)c1=O)C(c1ccccc1)CC(c1ccccc1)=N3 (centres undefined) the results were Shiga inhibitor 105*, Lassa entry inh 26%, FMDV inh 17%, Marburg entry inh inconclusive, Cycloheximide cs 38* and HCV inh 9%.
For Cc1noc(C)c1NC(=O)Nc1cccc2c1O[C@@H](CN(C)Cc1ccc3c(c1)OCO3)[C@@H](C)CN([C@H](C)CO)C2=O the results were FMDV inh 51% and HCV inh 11%.

Bioassay records from PubChem BioAssay.
